Assay outcomes: PubChem BioAssay, Columbia University Molecular Screening Center
A selection: hits, their analogues and other compounds. The true share with any hit is near 1.2%.
VCAM1 TNFa inh: reduces TNF alpha induced VCAM1 expression in HUVEC; HUVEC TNFa-induced VCAM-1 immunofluorescence, high-content imaging; inhibition, % at 2 µM; 0.48% of 95,000 active;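 active = inhibition above the batch mean plus 3 SD, with images confirmed as a hit by eye, cut at about 37% in these data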
E-sel TNF inh: blocks E-selectin expression induced by TNF alpha; HUVEC TNFa-induced E-selectin immunofluorescence, high content; inhibition, % at 2 µM; 0.71% of 120,000 active;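 active = inhibition above the batch mean plus 3 SD, and confirmed as a hit on visual image review, cut at about 43% in these data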
TNFa cytotox: toxic to HUVEC cells under TNF alpha stimulation | HUVEC TNFalpha-stimulated, Hoechst cell count, imaging | cell count reduction, % at 2 µM | 0.17% of 93,000 active;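 active = cell count reduction exceeding the screen mean by over 5 SD, scaled to untreated wells per plate, cut at about 78% in these data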;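 also: cells counted after 24 h of TNF alpha exposure following the 1 h pretreatment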
cytoskel mod: cytoskeleton assembly modification. HUVEC TNFa F-actin phalloidin imaging, high content. inhibition, % at 2 µM. 0.18% of 91,000 active. AID 836;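 active = inhibition above the batch mean plus 3 SD and confirmed as a hit by visual image inspection, cut at about 30% in these data, passing the limit was not always enough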
Numbers stand for hits; n = inactive; x = no result given.

SMILES	VCAM1 TNFa inh	E-sel TNF inh	TNFa cytotox	cytoskel mod
CN=C(Nc1cc(C)nn1CCC#N)c1ccccc1	n	n	n	n
O=c1c2c(-c3cccs3)csc2ncn1/N=C/c1ccc(OC(F)F)cc1	n	n	n	n
CCN(C(=O)COC(=O)c1cc(C)n(-c2ccc(F)cc2)c1C)C1CCS(=O)(=O)C1 (configuration not stated)	n	100	n	n
O=C(NCc1ccccc1)c1n[nH]nc1-c1ccccc1O	x	58	x	x
Cc1cccc(Nc2cc(C)c3c(O)cccc3n2)c1C	x	n	x	x
CC(C)=CCN1CCN(Cc2cccn2-c2ccccn2)CC1CCO (configuration not stated)	x	n	x	x
O=C1CCSc2cccc3cccc(c23)N1	90	x	84	n
C[n+]1ccc(/C=C/c2ccc(Br)cc2)cc1	44	n	n	x
CCOc1cc(/C=C2/C(=O)N(c3ccccc3)N=C2C)ccc1OC(=O)c1ccco1	44	n	n	n
CC(Sc1nc(N)cc(=O)[nH]1)C(=O)NC1CCCCC1 (configuration not stated)	94	n	n	n
COc1ccc(-c2nnc(SCC(=O)N3CCCc4ccccc43)o2)cc1OC	n	n	n	34
CCOC(=O)C(CC)n1nc(C)n2c(cc3sccc32)c1=O (configuration not stated)	x	46	x	x
Cc1cc(C(=O)Nc2cccc3ncccc23)no1	x	n	x	n
O=C(Oc1csc(=S)n1C(=O)c1ccccc1)c1ccccc1	98	n	86	n
Cc1ccc(NC(=O)c2ccc(CSc3ccccn3)cc2)cc1	n	n	n	n
Cc1nc2ccccc2n1CCCOc1ccccc1	62	n	88	n
O=C(Cc1ccc(-c2ccccc2)cc1)NC1CCCC1	x	n	x	x
Cc1ccccc1NC(=O)c1ccc(CSc2ncccn2)cc1	n	61	n	n
CCOc1ccc(C=O)cc1CN1CCCCC1	95	n	84	n
COCCCn1cc(C(=O)c2cc(OC)ccc2OCC(=O)Nc2cc(C)on2)cc(C#N)c1=O	n	n	n	n
CCOc1cc(CNc2ccc3c(c2)OCCO3)cc(Br)c1OC	n	n	n	39
O=C(Cc1ccc(-n2cccc2)cc1)NC1CCCCCC1	41	n	n	n
O=C(NCCN1C(=O)CSC1=O)c1ccccc1	n	69	n	n
COc1ccc(-c2nnc(SCC(=O)N3CCCC3)o2)cc1OC	x	n	x	x
Cn1c(=O)n(Cc2ccccc2F)c2ccccc21	n	n	n	n
SMILES	VCAM1 TNFa inh	E-sel TNF inh	TNFa cytotox	cytoskel mod
CCOC(=O)c1c(NC(=O)c2ccccc2)sc2c(O)c(CN(CC)CC)ccc12	n	x	n	n
CN(C)C(=O)c1sccc1Oc1ccc(F)cc1[N+](=O)[O-]	x	n	x	x
O=C(COc1ccc(-c2ccccc2)cc1)N1CCN(C(=O)c2cccs2)CC1	x	n	x	x
CCS(=O)(=O)N1CCN(c2ccc([N+](=O)[O-])c(N3CCOCC3)c2)CC1	x	97	x	x
Cc1ccc(-c2nc(NC(=O)c3nn(C)cc3[N+](=O)[O-])sc2C)cc1C	89	100	n	n
CCc1nnc(NC(=O)C2c3ccccc3Oc3ccccc32)s1	n	n	n	46
Cc1cc(C)c2c(-n3cccc3)c(C(=O)NNS(=O)(=O)c3ccc(Cl)cc3)sc2n1	n	n	n	n
Cc1ccc(/C=C2\SC(N)=NC2=O)s1	x	95	x	x
COc1ccc(CCNC(=O)C(=O)NCc2ccc(C)cc2)cc1OC	n	50	n	n
Cn1nc(C(F)(F)F)c(C(=O)Nc2ccc(F)cc2F)c1Sc1ccc(C(F)(F)F)cc1	n	n	n	63
CCSc1nnc(-c2cccs2)o1	n	100	n	n
O=C(CSc1ncccn1)NCc1ccccc1Cl	n	60	n	n
Cc1sc(NC(=S)NC(=O)C(C)(C)C)c(C(N)=O)c1C	n	n	n	n
O=C(Nc1cccn2ncnc12)c1ccc(Cl)cc1	n	43	n	n
Cc1cc(=O)oc2cc(OCC(=O)OCC(=O)NCc3ccc4c(c3)OCO4)ccc12	n	71	n	n
CC(=O)Nc1ccc(S(=O)(=O)N(C)c2ccccc2)cc1	x	n	x	x
CCOC(=O)N1CCN(C(=O)COc2cccc3c2CCN(Cc2cccc(C)c2)C3=O)CC1	x	69	x	x
O=C(Nc1cccc(C(=O)O)c1)/C(=C\c1ccc2c(c1)OCO2)NC(=O)c1ccc(Br)cc1	x	n	x	x
CCOc1cc(C(=O)NCc2nnc(SCC(=O)OC)n2C)cc(OCC)c1OCC	x	71	x	x
Cn1c(NC(=O)c2ccccc2)cc(=O)n(C)c1=O	n	x	n	n
O=C(N/N=C/C(Br)=C/c1ccccc1)c1n[nH]c2c1CCC2	91	x	n	n
C=CCN1C(c2ccccc2)=CS/C1=C(\C#N)c1nnc2n1CCCCC2	x	63	x	x
O=C(O)COc1ccc(/C=N/n2cnc3scc(-c4cccs4)c3c2=O)cc1	x	93	x	x
COc1ccc(C(=O)/C=C/Nc2ccc([N+](=O)[O-])cc2C)cc1OC	n	x	n	n
CC[C@@H](C)[C@H](NC(=O)C1CCN(C(=O)[C@@H](NS(=O)(=O)c2ccc(C)cc2)C(C)C)CC1)C(=O)O	n	n	n	n
SMILES	VCAM1 TNFa inh	E-sel TNF inh	TNFa cytotox	cytoskel mod
O=C(CSc1nnc(-c2cccs2)n1Cc1ccccc1)NCc1ccc2c(c1)OCO2	n	n	n	n
CCn1nc(C(=O)Nc2ccc(S(=O)(=O)Nc3nccs3)cc2)c2ccccc2c1=O	n	61	n	n
Cc1ccc2nc(Cl)c(/C=N/n3c(C)nnc3C)cc2c1	x	n	x	x
C/C(=N/NC(N)=S)c1ccccc1[N+](=O)[O-]	n	n	n	n
Cn1c(NC(=O)C2c3ccccc3Oc3ccccc32)cc(=O)n(C)c1=O	94	n	n	n
CCOC(=O)C1CCN(C(=O)CNC(=O)OC(C)(C)C)CC1	n	n	n	n
COc1ccc(C(=O)NNC(=O)CN2CCC(n3nnc4cc(F)ccc43)CC2)cc1	x	n	x	x
COc1cc(C2C3=C(Nc4ncnn42)c2ccccc2CC3)cc(OC)c1OC (configuration not stated)	88	x	n	n
CSc1ncccc1C(=O)OCC(=O)NCc1ccc2c(c1)OCO2	x	n	x	x
Cc1nc(S(=O)(=O)NC2CCCCC2)c(C#N)c(C)c1Cl	n	n	n	n
COc1ccc(CNC(=O)C(CCSC)NS(=O)(=O)c2ccccc2F)cc1 (configuration not stated)	x	79	x	x
Cc1ccc(/C([O-])=C(/C(=S)NCc2ccccc2)[n+]2cccc(CO)c2)cc1[N+](=O)[O-]	x	73	x	x
O=[N+]([O-])c1ccc(-n2nncc2-c2ccc(Cl)cc2)cc1	n	n	n	n
O=C(c1ccc([N+](=O)[O-])cc1)N(Cc1ccc(Br)cc1)N1C(=O)CCCC1=O	n	98	n	x
CN1CCN(S(=O)(=O)c2ccc(NC(=O)c3ccc(F)cc3)cc2)CC1	n	100	n	n
O=C(O)c1cccc(NCc2ccncc2)c1	n	n	n	n
CC1(C)CC(=O)CC(C)(C)N1OC(=O)c1ccncc1	n	n	n	n
C=CCn1c(SCc2ccc(C(=O)Nc3ccccc3)cc2)nnc1-c1ccccc1	n	n	n	n
CCOC(=O)c1cnc(-n2nc(C)cc2C)nc1N1CCOCC1	92	x	n	n
COc1cc2[nH]c(-c3ccc(C)cc3)cc(=O)c2cc1OC	x	n	x	x
